Screens deposited in PubChem by National Center for Advancing Translational Sciences (NCATS).
In the library only some 1% were active in any assay of this set; here they are far more common.
KCNH2 3.1 inh – blocks the human KCNH2 3.1 channel isoform | U2OS KCNH2 3.1, thallium flux FluxOr; stronger effect = lower value | activity change, % (tested at about 1.8 µM) | 340,000 tested, 0.95% active | AID 720553;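 active = maximum activity change below -70%; inconclusive = maximum activity change from -70% to -50%; inactive = maximum activity change above -50%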;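 note: thallium influx rate constant from kinetic fluorescence after stimulation buffer; % is set by controls: 0 for no effect and ±100 for the full control effect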
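Steps: virus added to U2OS suspension (4 h, RT, dark); medium with 10% FBS added, cells plated, 37 C overnight; FluxOr/Red40 loading buffer 45 min RT; stimulation buffer, 2 min kinetic read; rate constant normalized.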
TSG101-PTAP inh – blocks PTAP/TSG101 interaction to inhibit HIV-1 budding; Q99816; Fluorescence polarization, FITC-PTAP peptide / Tsg101 binding; Potency, µM (highest dose often 115 µM), without a hit: top-dose activity change, negative = inhibition, hits mostly inhibitors; 340,000 tested, under 10 active; active = well fitted inhibition curve with a large enough effect in the main read-out, with a control signal flat, not every such curve was filed as active; inconclusive = small, poorly fitted or top-dose-only effect, or effect the other way, or a change in a side signal; inactive = no such curve, though single readings can be large or run the other way; note: potency is the fitted concentration of half-maximal effect; % of control where 0% means no effect
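Tsg101 binding domain (10 uM final) was mixed with compound and a FITC-labeled PTAP peptide (50 nM final) in HEPES pH 7.5 buffer with NaCl, Tween 20, EDTA and TCEP; fluorescence polarization was read after 20 min at r.t.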
hERG WT inh – KCNH2 (human, wildtype) channel inhibition; U2OS, BacMam KCNH2, thallium flux FluxOr; stronger effect = lower value; activity change, % at 1.84 µM; 340,000 tested, 0.37% active;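 active = maximum activity change below -70%; inconclusive = maximum activity change between -70% and -50%; inactive = maximum activity change above -50%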; note: % is set by controls: 0 for no effect and ±100 for the full control effect
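U2OS cells transduced with wild-type KCNH2 virus are loaded with FluxOr dye for 45 min, and thallium flux is measured in kinetic reads before and after stimulation buffer. Rate constants are normalized to DMSO controls.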
TRPML1 blocker – human mucolipin-1 channel inhibition | AID 624415 | TRPML1-inducible cells, Ca2+ dye fluorescence, FDSS; stronger effect = lower value; inhibition of EC80 agonist-evoked calcium signal | Q9GZU1 | 390,000 tested, 0.02% active | activity change, negative = inhibition, % (concentration not given with the values); in the data active = activity change below about -50%; inconclusive = between about -30% and that limit;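 note: stimulus is agonist 54-4 at its EC80 concentration; % is set by controls: 0 for no effect and ±100 for the full control effect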
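Tet-induced TRPML1-DL cells loaded with Ca8 no-wash calcium dye were read kinetically on FDSS. Compound addition was followed by EC80 agonist 54-4 (4 uM final); inhibition was read over 110 s.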
Glioma ERSR ind – induces the endoplasmic reticulum stress response in human glioma cells. U87-MG GRP78 promoter luciferase reporter, 16 h. Potency, µM, without a hit: at the top dose activation, hits mostly activators. 420,000 tested, 0.02% active; active = well fitted activation curve with a large enough effect; inconclusive = small, poorly fitted or top-dose-only effect; inactive = no such curve, though single readings can be large or run the other way; note: potency is the fitted concentration of half-maximal effect; series mostly up to about 76 µM; % of control where 0% means no effect; nearly all actives have a fitted effect of over 35% in size
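ERSR induction read as luciferase luminescence (Bright-Glo, 10 min at room temperature) in stably transfected human U87-MG glioma cells exposed to compounds for 16 h, using GRP78 as sensor.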
TRPML1 ag – activates the human TRPML1 channel; Q9GZU1; TRPML1-expressing cells, Ca2+ dye fluorescence, FDSS; activation, % (test concentration not listed); 410,000 tested, 0.12% active; in the data active = activation above about 50%; inconclusive = mostly about 30% to 49%; note: 0% is about no effect
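Cells: TRPML1-DL, 1X Tet inducer, ~16 h at 37 degrees C/5% CO2. Dye: ABD Ca8 no-wash + quencher, 45-90 min RT. Read: 10 s baseline, compound add, 110 s agonist phase; 54-4 EC80 (4uM final), 110 s antagonist phase.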
* hit, by the source's call.

For O=C(NCCN1CCOCC1)c1cnn(-c2nccc(-c3ccccc3F)n2)c1C1CC1 the results were Glioma ERSR ind 3%.
CN1CCN(C2Cc3ccccc3Sc3ccc(Cl)cc32)CC1 (stereo not drawn) was read as KCNH2 3.1 inh inconclusive, TSG101-PTAP inh -2%, hERG WT inh 11, TRPML1 blocker 34, Glioma ERSR ind -4% and TRPML1 ag 1.
Screening Cn1c2c(c3ccccc31)CCN(CCCCN1CCN(c3ccccc3)CC1)C2=O returned KCNH2 3.1 inh -109*, TSG101-PTAP inh 0%, hERG WT inh -78*, TRPML1 blocker 0, Glioma ERSR ind -1% and TRPML1 ag 2.
For CC(CN1CCOCC1)C(Cc1ccccc1)(Cc1ccccc1)C(=O)N1CCCC1 (stereo not drawn) the results were Glioma ERSR ind -3%.
Screening CCn1c(C(=O)N2CCCC(C(=O)N3CCN(c4cc(C)ccc4C)CC3)C2)cc2sccc21 (stereo not drawn) returned TRPML1 blocker -11, Glioma ERSR ind -3% and TRPML1 ag 65*.
`O=C(NC1CCS(=O)(=O)C1)c1ccc(S(=O)(=O)N2CCCC2)cc1` (stereo not drawn) gave KCNH2 3.1 inh 26, hERG WT inh -8, TRPML1 blocker 5, Glioma ERSR ind -6% and TRPML1 ag 1.
`OC(CCN1CCCCC1)(c1ccccc1)c1ccccc1` gave KCNH2 3.1 inh -8, TSG101-PTAP inh -3%, hERG WT inh 50, TRPML1 blocker 46, Glioma ERSR ind -4% and TRPML1 ag 0.
For O=C(c1cnn(-c2cccc(F)c2)c1-n1cccc1)N1CCN(c2ccccc2F)CC1 the results were TRPML1 blocker -13, Glioma ERSR ind -2% and TRPML1 ag 71*.
Screening CSc1ccc(CN2CCC(n3nccc3NC(=O)CCCc3ccccc3)CC2)cc1 returned KCNH2 3.1 inh -114*, TSG101-PTAP inh -4%, hERG WT inh -112*, TRPML1 blocker 13, Glioma ERSR ind -5% and TRPML1 ag 0.
C#Cc1ccc(CN2CCN(CCCc3ccccc3)C(CCO)C2)cc1 (stereo not drawn) was read as KCNH2 3.1 inh -72*, TSG101-PTAP inh -7%, hERG WT inh 0, TRPML1 blocker 0, Glioma ERSR ind 0% and TRPML1 ag 0.
For CCCCCN1C=CC=C/C1=C\C=C(C#N)C#N the results were KCNH2 3.1 inh -6, TSG101-PTAP inh 1%, hERG WT inh -1, TRPML1 blocker -1, Glioma ERSR ind -2% and TRPML1 ag 14.
COc1cccc(Nc2nnc(SCC(=O)Nc3sccc3C(N)=O)s2)c1 was read as KCNH2 3.1 inh -97*, TSG101-PTAP inh -8%, hERG WT inh -6, TRPML1 blocker 16, Glioma ERSR ind -4% and TRPML1 ag 2.
Screening COc1ccc(C(=O)NCc2csc(C)n2)cc1OC1CCN(C(C)=O)CC1 returned KCNH2 3.1 inh 5, TSG101-PTAP inh -3%, hERG WT inh 2, TRPML1 blocker -8, Glioma ERSR ind -1% and TRPML1 ag 0.
For Cc1ccc(NC(=O)c2ncn(CCCNCCCc3ccccc3)n2)cc1C the results were KCNH2 3.1 inh -91*, TSG101-PTAP inh 1%, hERG WT inh -80*, TRPML1 blocker 29, Glioma ERSR ind 0% and TRPML1 ag 1.
Screening CN/N=C(\Cc1nc2ccccc2[nH]1)c1ccc([N+](=O)[O-])cc1 returned KCNH2 3.1 inh -75*, TSG101-PTAP inh -1%, hERG WT inh inconclusive, TRPML1 blocker 3, Glioma ERSR ind 3% and TRPML1 ag 0.
O=C(NC1CC1)C1=C[C@H](c2ccc(Br)cc2)C[C@H](OCc2ccc(CO)cc2)O1 was read as KCNH2 3.1 inh -10, TSG101-PTAP inh -2%, hERG WT inh 0, TRPML1 blocker -14, Glioma ERSR ind -2% and TRPML1 ag 0.
For C=C1CCN([C@@H](CC(C)C)C(=O)NCCC(C)C)S(=O)(=O)c2ccccc21 the results were KCNH2 3.1 inh -75*, TSG101-PTAP inh -3%, hERG WT inh -2, TRPML1 blocker -11, Glioma ERSR ind 4% and TRPML1 ag inconclusive.
Screening Cc1[nH]c2ccccc2c1/C=C/c1ccnc2ccccc12 returned Glioma ERSR ind -12% and TRPML1 ag 13.
Screening Cc1ccc(C)c(Nc2nc3c(S(=O)(=O)c4ccccc4)nnn3c3ccccc23)c1 returned KCNH2 3.1 inh -72*, TSG101-PTAP inh 0%, hERG WT inh -2, TRPML1 blocker 14, Glioma ERSR ind -2% and TRPML1 ag 3.
CN1CCc2c(sc(NC(=O)CSc3ccccc3)c2-c2nc3ccccc3s2)C1 was read as TRPML1 blocker -12, Glioma ERSR ind -6% and TRPML1 ag 59*.
CCOc1ccc(CN(C)C(C)C(=O)Nc2ccc([N+](=O)[O-])cc2Cl)cc1OC (stereo not drawn) was read as KCNH2 3.1 inh inconclusive, TSG101-PTAP inh -3%, hERG WT inh -39, TRPML1 blocker 5, Glioma ERSR ind -4% and TRPML1 ag 0.
Screening Cc1ccc2c(c1)CN(CCNC(=O)C(C)Oc1ccccc1)CC(C)O2 (stereo not drawn) returned Glioma ERSR ind -5%.
`COc1cccc(CNC(=O)c2c(OC)cc(=O)n3c2CCN(C(=O)c2ccoc2C)CC3)c1` gave Glioma ERSR ind 0%.
CCSc1nnc(C(C)NS(=O)(=O)c2cccc(Cl)c2C)n1C (stereo not drawn) was read as Glioma ERSR ind -7%.
O=C(C[n+]1cc(-c2ccc(Cl)cc2)n2c1CCCCC2)c1ccccc1 was read as KCNH2 3.1 inh -130*, TSG101-PTAP inh -2%, hERG WT inh 12, TRPML1 blocker 39, Glioma ERSR ind -2% and TRPML1 ag 0.
For COc1ccc(CNCCCn2cnc(C(=O)Nc3ccc(C)c(C)c3)n2)cc1 the results were KCNH2 3.1 inh -86*, TSG101-PTAP inh -4%, hERG WT inh 4, TRPML1 blocker -2, Glioma ERSR ind -2% and TRPML1 ag -1.
CC(=O)c1ccc(N2CCN(c3ccc(C(F)(F)F)cn3)CC2)cc1 was read as KCNH2 3.1 inh -200*, TSG101-PTAP inh 0%, hERG WT inh -139*, TRPML1 blocker 77, Glioma ERSR ind -2% and TRPML1 ag 0.
For CN(C)C1=NC[C@H](Cc2ccccc2)N1CCc1cccc(F)c1 the results were KCNH2 3.1 inh -49, TSG101-PTAP inh 1%, hERG WT inh 25, TRPML1 blocker -9, Glioma ERSR ind -4% and TRPML1 ag 0.
COc1ccc(CN(C2CCCCC2C)S(=O)(=O)c2ccc(S(=O)(=O)N(C)C)cc2)cc1OC (stereo not drawn) was read as KCNH2 3.1 inh -6, TSG101-PTAP inh -3%, hERG WT inh -5, TRPML1 blocker -25, Glioma ERSR ind -2% and TRPML1 ag 134*.
